High-throughput results as filed in PubChem BioAssay.
Shiga toxin inh: inhibitors of Shiga toxin in Vero cells. inhibition, % at 38.7 µM. actives 9.2% (n = 290,000). Vero cells, Shiga toxin protein synthesis inhibition reporter. AID 2315; in the data active = inhibition mostly above about 28%, no sharp cut-off; inactive = mostly below about 43%; note: 0% is about no effect
Pf growth 48h: inhibits P. falciparum growth in the first generation, 48 h. Potency, µM (titrated, usually from 28.7 µM), inactives show top-dose activity change, negative = inhibition, actives largely listed as inhibitors. P. falciparum luciferase growth in erythrocytes, 48 h. actives 5.9% (n = 310,000). AID 504832; note: potency is the fitted concentration of half-maximal effect; % is set by controls: 0 for no effect and ±100 for the full control effect
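In quantitative HTS format, infected erythrocytes bearing luciferase-reporter parasites were treated for a single generation at 37 C. Luminescence after adding detection reagent served as the growth measure.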
Pf growth 96h: P. falciparum growth inhibition at 96 hours; actives 6.9% (n = 320,000); Potency, µM (highest dose often 28.7 µM), for inactives: top-dose activity change, negative = inhibition, usual class: inhibitors; P. falciparum luciferase reporter growth, 96 h; note: potency is the fitted concentration of half-maximal effect; % is set by controls: 0 for no effect and ±100 for the full control effect
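96 h incubation, 37 C, 5% CO2, of luciferase-reporter P. falciparum-infected RBCs (2% hematocrit, 0.05% parasitemia final) with test compounds; endpoint luminescence.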
CHX counter: counter-screen for Shiga toxin inhibitors: cycloheximide protein synthesis inhibition; cell reporter, cycloheximide protein synthesis inhibition counterscreen; max response, %; actives 12% (n = 300,000); AID 2314; in the data active = max response mostly above about 13%, no sharp cut-off; inactive = mostly below about 14%; note: read at 38.3 µM for the half of the compounds with a filed dose; 0% is about no effect
LmPK inh: blocks Leishmania mexicana pyruvate kinase activity | Q27686 | purified LmPK, Kinase-Glo ATP luminescence, 1 h | Potency, µM (highest dose often 57.5 µM), for inactives: at the top dose activity change, negative = inhibition, actives largely listed as inhibitors | actives 0.37% (n = 290,000) | AID 1721; note: potency is the fitted concentration of half-maximal effect; % is set by controls: 0 for no effect and ±100 for the full control effect
Target sequence (Q27686 whole entry, looked up): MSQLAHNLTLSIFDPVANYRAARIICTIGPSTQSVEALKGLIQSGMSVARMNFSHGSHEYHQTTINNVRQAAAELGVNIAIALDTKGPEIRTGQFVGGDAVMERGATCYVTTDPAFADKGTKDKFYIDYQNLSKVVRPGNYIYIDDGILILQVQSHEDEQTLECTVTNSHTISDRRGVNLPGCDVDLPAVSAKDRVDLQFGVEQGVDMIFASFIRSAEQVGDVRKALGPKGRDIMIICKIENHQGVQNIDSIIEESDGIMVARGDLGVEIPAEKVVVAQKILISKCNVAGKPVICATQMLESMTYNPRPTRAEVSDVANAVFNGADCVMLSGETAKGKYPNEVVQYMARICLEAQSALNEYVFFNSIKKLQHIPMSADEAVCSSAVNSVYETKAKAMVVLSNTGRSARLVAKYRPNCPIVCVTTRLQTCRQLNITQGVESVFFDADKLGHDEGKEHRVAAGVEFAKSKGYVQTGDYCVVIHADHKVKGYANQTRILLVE
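Screened at intermediate enzyme activity to detect both inhibitors and activators: LmPK at 0.1 nM, with a 0.5 nM enzyme column as activation reference. PEP 0.5 mM, ADP 0.1 mM; ATP detected by luminescence after 1 h.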
* marks the source's active call; other numbers are inactive results; ? = inconclusive; nt = no result given; + = active, no number. This is a sample that favours compounds with a hit; in the whole collection about 22% have one here. Unless noted, calls come from the whole dose curve; as a rule, active = well fitted inhibition curve with a large enough effect; inconclusive = small, poorly fitted or top-dose-only effect, or another doubt; inactive = no such curve, though single readings can be large or run the other way.

SMILES	Shiga toxin inh	Pf growth 48h	Pf growth 96h	CHX counter	LmPK inh
O=[N+]([O-])c1cc(Cl)ccc1-c1nc(-c2ccncc2)no1	42*	?	-25%	19	0%
Cc1ccc(S(=O)(=O)N2CCC(C(=O)NC3CCCCCC3)CC2)cc1	29	-18%	-38%	-3	-4%
COc1ccc(NC(=O)c2ccccc2NC(=O)CSc2ccc(C)cc2)cc1	8	31%	38%	6	4%
O=C(Nc1ccnn1C1CCN(Cc2ccccc2)CC1)C1CCCC1	26	?	-8%	-1	1%
CC(C)c1ccc(CNC(=O)CCc2ccccc2)cc1	17	?	7%	18	13%
CC(C)C(NC(N)=O)C(=O)NC1CCCCC1 (configuration not stated)	-6	0%	24%	-3	-4%
Cc1ccc(-n2c(CCc3ccccc3)n[nH]c2=S)cc1C	nt	?	68%	-3	14µM*
O=C(CN1C(=O)c2ccccc2C1=O)Nc1cccc(S(=O)(=O)Nc2ccccc2Cl)c1	-4	0%	-12%	-1	-2%
CC1=C(C(=O)OCc2ccccc2)C(c2ccc([N+](=O)[O-])cc2)NC(=O)N1CCCCCC(=O)O (configuration not stated)	-13	?	?	-4	2%
Cc1cccn2c(=O)c3cc(C(=O)NCc4ccco4)c(=N)n(C4CCCCC4)c3nc12	28	9.3µM*	20%	-5	4%
O=C(Nc1cccc(F)c1)N(Cc1ccc(Cl)cc1)CC(O)C(F)(F)F (configuration not stated)	11	8.3µM*	2.6µM*	1	2%
Cc1cc(C)cc(NC(=O)Nc2c(Br)cnn2C)c1	-1	1%	38%	15	5%
Cc1nn(-c2ccccc2)c2sc(C(=O)NCCN3CCOCC3)cc12	-14	?	3.7µM*	3	3%
O=C(Nc1ccncc1)C1CC1c1ccccc1 (configuration not stated)	-9	?	nt	2	1%
N#CCSc1nc2ccccc2c(=O)n1CC1CCCC1	-13	-36%	112%	9	1%
COc1ccc(-c2csc(NC(=O)c3cccc(N4C(=O)CCC4=O)c3)n2)cc1OC	nt	?	-30%	nt	nt
COc1c2c(cc3ccc(=O)oc13)CCO2	nt	?	?	-4	1%
O=C(COc1ccc(S(=O)(=O)N2CCOCC2)cc1)Nc1ccc(Cl)c(C(F)(F)F)c1	-1	9.3µM*	-4%	-4	-6%
COc1ccc(OCC(=O)NC2CC(C)(C)NC(C)(C)C2)cc1	59	46%	?	31*	6%
COc1ccc2[nH]c3nc(SC(C)C)nnc3c2c1	105*	405%	5.2µM*	68*	-2%
CCN(CC)CCN1C(=O)C(=O)/C(=C(/O)c2ccc(OC(C)C)cc2)C1c1ccncc1 (configuration not stated)	-11	nt	15µM*	-1	5%
COc1ccc(C(=O)Nc2ccc(NC(=O)c3cccc(OC)c3)cn2)cc1	28	?	-7%	8	1%
COc1ccc(NC(=O)CSc2nnnn2C)cc1S(=O)(=O)N1CCCCC1	nt	12%	-18%	nt	nt
CNC(=S)NCCC(c1ccccc1)c1ccccc1	15	?	3%	-2	5%
COc1cc2c(cc1OC)CN(C(=O)c1cc(S(=O)(=O)N3CCOCC3)c(Cl)cc1Cl)CC2	-2	?	5.2µM*	3	3%
SMILES	Shiga toxin inh	Pf growth 48h	Pf growth 96h	CHX counter	LmPK inh
CC1CCCCC1NC(=S)Nc1ccc(SC(F)F)cc1 (configuration not stated)	75*	-77%	nt	35*	5%
O=C(COC(=O)c1cccc([N+](=O)[O-])c1)NCc1cccs1	18	0%	14%	6	1%
O=C(OC[C@@H]1O[C@@](O)(COC(=O)c2cccnc2)[C@H](OC(=O)c2cccnc2)[C@H]1OC(=O)c1cccnc1)c1cccnc1	-3	-20%	?	11	nt
CC(=O)n1cc([C@H]2C=C(C(=O)NCc3ccccc3)O[C@@H](OCc3ccc(CO)cc3)C2)c2ccccc21	30	?	2.1µM*	9	3%
Nc1ccc(C(=O)OCc2nc3ccccc3s2)cc1	87*	41%	62%	56*	6%
CCOC(=O)c1ccc2[nH]c3c(c2c1)CCCC3C(=O)OCC (configuration not stated)	20	0%	?	4	0%
CCN1C(=O)[C@H]2[C@@H](c3ccc(-c4ccc(C(C)=O)cc4)cc3)N3CCCC[C@@]3(C(=O)OC)[C@H]2C1=O	nt	?	12µM*	nt	nt
O=C(Cn1ccc(NC(=O)OCc2ccccc2)nc1=O)NCc1ccc2c(c1)OCO2	nt	19%	0%	nt	nt
CC(Oc1cccc(Cl)c1)C(=O)Nc1ccccc1N1CCCCC1 (configuration not stated)	nt	5.9µM*	12µM*	nt	nt
NC(=O)c1ccc(-c2ccc(Br)cc2)o1	56*	?	-50%	13	-3%
Cn1c(C2=C(O)CN(Cc3ccccc3)C2=N)nc2ccccc21	33*	41%	62%	33*	1%
COc1ccc([N+](=O)[O-])cc1NC(=O)c1ccc(N(Cc2ccccc2Cl)S(C)(=O)=O)cc1	-14	34%	?	-2	-6%
CC(NC(=O)Nc1nnc(C(F)(F)F)s1)(C(F)(F)F)C(F)(F)F	20	3.3µM*	5%	1	0%
CN(Cc1nc2ccccc2n1C)c1ccccc1	38	0%	?	12	-1%
O=C(NC1CCCCC1)c1cccnc1Sc1ccccc1Cl	3	-5%	-21%	-3	1%
O=C(COC(=O)c1ccccc1O)Nc1cccc2ccccc12	nt	3%	-10%	nt	nt
CN(C(=O)c1cc2sccc2n1C)C1CCCCC1	99*	79%	2.6µM*	42*	1%
Cc1cccn2cc(-c3cc4ccccc4oc3=O)nc12	111*	264%	?	53*	-18%
COc1cccc(-n2sc3c(c2=S)-c2cc(OC)ccc2NC3(C)C)c1	-21	?	?	-2	5%
Cc1ccc2nc(C)cc(OCC(=O)O)c2c1	-8	0%	?	-4	-1%
CCOc1ccc(OCc2ccc(C(=O)Nc3cccnc3)o2)cc1	158*	12µM*	9.3µM*	31*	3%
